This note sets out measurements from PubChem BioAssay (NCATS).

SMILES strings stand for the structures. Records with an inconclusive call do not appear. Active and inactive are the calls of the source. Calls come from the whole dose curve; as a rule, active = well fitted inhibition curve with a large enough effect; inconclusive = small, poorly fitted or top-dose-only effect; inactive = flat fitted curve, though single readings scatter.

What all share (experiment): qHTS profiling for inhibitors of Plasmodium falciparum proliferation (AID 504749); note: nearly all actives have a fitted effect of over 60% in size
What all share (conditions): P. falciparum in erythrocytes, SYBR Green DNA, 72 h; series mostly up to 28.7 µM
(In general: In qHTS, concentration-response curves come from the screen itself.)

In one experiment the test system is CP265. The essentials:
(§1)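 Fluorescence of SYBR Green-bound parasite DNA, read at 485/535 nm, served as the growth measure. Infected erythrocytes were cultured with compound 72 h; artemisinin (0.29 uM) and DMSO wells defined the normalization range.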

A further experiment has as its system CP266. The essentials:
as §1

Another experiment has as its system CP268. The essentials:
as §1

For the next experiment, the system named is CP269. The method, boiled down: as §1
The next experiment has as its system CP286. The method, boiled down:
as §1

The next experiment deals with CP291. The essentials: as §1
For the next experiment, the system named is CP297. The method, boiled down: as §1
A further experiment deals with CP305. The method, boiled down: as §1
The next experiment deals with CP315. The essentials: as §1
For another experiment, the system named is CP325. The essentials: as §1
The test system of another experiment is CP329. The essentials:
as §1

The next experiment has as its system CP335. The essentials:
as §1

The test system of a further experiment is DIV14. The essentials:
as §1

The next experiment deals with DIV17. The essentials: as §1
For the next experiment, the system named is DIV30. The method, boiled down: as §1
For a further experiment, the system named is Dd2. The essentials: as §1
A further experiment concerns ECU. The method, boiled down:
as §1

In a further experiment the test system is FAB9. The essentials:
as §1

The subject of another experiment is GB4. The essentials: as §1
For the next experiment, the system named is DFO2036. The method, boiled down:
as §1
Potency is the fitted concentration of half-maximal effect.

For the molecule `Cn1c(=O)c2[nH]c(Br)nc2n(C)c1=O`, the Potency entry in the experiment on CP265, in the experiment on CP266, with CP268, with CP269, in the experiment with CP286 and in the experiment on CP291 was “inactive” throughout. Moreover, the Potency result in the experiment on CP297, in the experiment on CP305, in the experiment with CP315, in the experiment with CP325, with CP329 and in the experiment with CP335 was “inactive” each time. In addition, the Potency entry in the experiment with DIV14, with DIV17, in the experiment with DIV30, in the experiment with Dd2, in the experiment with ECU and in the experiment with FAB9 was “inactive” each time. Further, the Potency result in the experiment on GB4 was “inactive”.

For `CCNC(=O)NCc1cccc(Cl)c1`, the Potency result in the experiment on CP265, with CP266, in the experiment with CP268, with CP269, with CP286 and in the experiment on CP291 was “inactive” in each case. Further, the Potency result in the experiment with CP297, with CP305, in the experiment with CP315, in the experiment with CP325, in the experiment with CP329 and in the experiment with CP335 was “inactive” in each case. For the same molecule, the Potency entry with DFO2036, in the experiment on DIV14, in the experiment on DIV30, with Dd2, with ECU and in the experiment on FAB9 was “inactive” each time. The Potency entry in the experiment with GB4 was “inactive”.

As to `CCOc1ccc(NC(C)=O)cc1`, the Potency result in the experiment on CP265, with CP266, with CP268, with CP269, with CP286 and with CP291 was “inactive” each time. Also, the Potency entry in the experiment with CP297, in the experiment with CP305, in the experiment with CP315, with CP325, with CP329 and in the experiment on DFO2036 was “inactive” each time. Besides, the Potency entry with DIV14, in the experiment on DIV17, in the experiment on DIV30, in the experiment on Dd2, in the experiment with ECU and with FAB9 was “inactive” each time. Besides, in the experiment with GB4, the Potency result was “inactive”.

For the molecule `NC(N)=NCc1cccc(I)c1`, the Potency result with CP265, with CP266, in the experiment with CP268, in the experiment on CP269, in the experiment with CP286 and in the experiment with CP291 was “inactive” in each case. In addition, the Potency entry in the experiment on CP305, in the experiment with CP315, with CP325, in the experiment on CP329, in the experiment with DFO2036 and in the experiment on DIV14 was “inactive” in each case. In addition, the Potency entry in the experiment with DIV17, with DIV30, with Dd2, in the experiment on ECU, in the experiment with FAB9 and in the experiment with GB4 was “inactive” in each case.

Turning to `COc1cc(NS(=O)(=O)c2ccc(N)cc2)ncn1`, the Potency result in the experiment on CP265, in the experiment on CP266, in the experiment with CP268, with CP269, with CP286 and in the experiment on CP291 was “inactive” each time. Moreover, the Potency entry in the experiment with CP297, with CP305, in the experiment with CP315, with CP325, in the experiment on CP329 and in the experiment with CP335 was “inactive” in each case. For the same molecule, the Potency result with DFO2036, with DIV14, in the experiment on DIV30, with Dd2, with ECU and in the experiment with FAB9 was “inactive” in each case. Also, the Potency entry with GB4 is “inactive”.

As to `CC(C)Nc1cccnc1N1CCN(C(=O)c2cc3cc(NS(C)(=O)=O)ccc3[nH]2)CC1`, the Potency result with CP265, with CP266, in the experiment on CP268, with CP269, with CP286 and with CP291 was “inactive” each time. In addition, the Potency result in the experiment with CP297, in the experiment with CP305, in the experiment on CP315, in the experiment on CP325, in the experiment on CP329 and in the experiment with CP335 was “inactive” throughout. Moreover, the Potency result with DFO2036, in the experiment with ECU, in the experiment on FAB9 and with GB4 was “inactive” in each case. Moreover, the figures for the Potency with DIV14 and with DIV17 were 379 nM (active) and 1.07 µM (active), respectively.

As for `C/C=C/c1ccc(O)c(OC)c1`, the Potency result in the experiment on CP265, in the experiment with CP266, in the experiment with CP268, with CP269, in the experiment with CP286 and in the experiment with CP291 was “inactive” throughout. Besides, the Potency entry in the experiment on CP297, in the experiment with CP305, in the experiment with CP315, in the experiment on CP325, with CP329 and in the experiment on CP335 was “inactive” each time. Besides, the Potency entry with DFO2036, with DIV17, with Dd2, in the experiment with ECU, in the experiment on FAB9 and in the experiment with GB4 was “inactive” each time.

As to `C#C[C@]1(O)CC[C@H]2[C@@H]3CCC4=Cc5oncc5C[C@]4(C)[C@H]3CC[C@@]21C`, the Potency result with CP265, with CP266, in the experiment on CP268, in the experiment with CP269, with CP286 and in the experiment with CP291 was “inactive” in each case. Further, the Potency entry in the experiment with CP305, in the experiment on CP315, with CP325, with CP329, with CP335 and in the experiment with DFO2036 was “inactive” each time. Further, the Potency result in the experiment with DIV14, in the experiment on DIV17, with DIV30, in the experiment on Dd2, in the experiment on ECU and in the experiment with FAB9 was “inactive” each time. In the experiment with GB4, the Potency result was “inactive”.

Regarding `Cc1cccc(C)c1NC(=O)CN1CCCCCC1`, the Potency entry with CP265, in the experiment with CP266, in the experiment with CP268, in the experiment with CP269, in the experiment with CP286 and in the experiment with CP291 was “inactive” in each case. For the same molecule, the Potency result in the experiment with CP297, in the experiment on CP305, in the experiment with CP315, in the experiment with CP325, in the experiment on CP329 and with CP335 was “inactive” in each case. The Potency result in the experiment with DFO2036, in the experiment on DIV14, with Dd2, with ECU and with FAB9 was “inactive” each time.

`COc1ccc(CCN(C)CCCN2CCc3cc(OC)c(OC)cc3CC2=O)cc1OC`: the Potency result in the experiment with CP265, in the experiment on CP266, in the experiment with CP268, with CP269, with CP286 and with CP291 was “inactive” each time. Moreover, the Potency result with CP305, in the experiment with CP315, in the experiment on CP325, in the experiment on CP329, with CP335 and with DFO2036 was “inactive” throughout. The Potency result with DIV14, with DIV17, with DIV30, with ECU, in the experiment on FAB9 and in the experiment on GB4 was “inactive” throughout.

In the case of `COc1ccc2c(c1)c1c3n2CCN(C)C3=NCC1`, the Potency result in the experiment with CP265, in the experiment with CP266, in the experiment on CP268, in the experiment with CP269, in the experiment on CP286 and in the experiment on CP291 was “inactive” throughout. For the same molecule, the Potency result in the experiment with CP297, in the experiment on CP305, in the experiment with CP315, with CP325, with CP329 and in the experiment with CP335 was “inactive” each time. The Potency entry with DFO2036, in the experiment on DIV14, in the experiment on DIV30, in the experiment with Dd2, in the experiment with ECU and in the experiment with FAB9 was “inactive” throughout. Further, in the experiment with GB4, the Potency result was “inactive”.

With `CC(C)(C)NC[C@H](O)COc1cccc2c1CCCC2=O`, the Potency result with CP265, in the experiment on CP266, in the experiment on CP268, in the experiment on CP269, with CP286 and in the experiment on CP291 was “inactive” in each case. In addition, the Potency entry in the experiment on CP297, in the experiment with CP305, with CP325, with CP329, in the experiment on CP335 and with DFO2036 was “inactive” throughout. In addition, the Potency entry in the experiment on DIV17, in the experiment with DIV30, with Dd2, in the experiment with ECU and with FAB9 was “inactive” in each case.

Consider `O=C(Oc1cccc2cccnc12)c1ccccc1`, for which the Potency result in the experiment on CP265, in the experiment with CP266, in the experiment with CP268, with CP269, with CP286 and with CP291 was “inactive” in each case. Moreover, the Potency result in the experiment on CP297, in the experiment on CP305, with CP329, in the experiment with CP335, with DFO2036 and in the experiment on DIV14 was “inactive” throughout. The Potency entry in the experiment with DIV17, in the experiment on DIV30, in the experiment on Dd2, in the experiment with ECU and in the experiment with FAB9 was “inactive” throughout.

As to `CCCc1ncc(C[n+]2ccccc2C)c(N)n1`, the Potency entry with CP265, in the experiment with CP266, with CP268, in the experiment with CP269, with CP286 and with CP291 was “inactive” throughout. The Potency entry in the experiment with CP297, in the experiment on CP305, with CP315, in the experiment with CP325, with CP329 and with DFO2036 was “inactive” each time. The Potency entry in the experiment with DIV14, in the experiment with DIV17, in the experiment on DIV30, with Dd2, with ECU and in the experiment on FAB9 was “inactive” each time. For the same molecule, in the experiment with GB4, the Potency result is “inactive”.

With `CCCCCCCCNC(C)C(O)c1ccc(SC(C)C)cc1` (centres undefined), the Potency with CP265 is 1.12 µM (active); in the experiment on CP266, 1.69 µM (active); in the experiment with CP268, 1.51 µM (active); in the experiment on CP269, 1.51 µM (active); in the experiment with CP286, 1 µM (active); in the experiment with CP291 it was 1.9 µM (active). Also, the Potency is 2.69 µM (active) with CP305; 3.01 µM (active) in the experiment with CP315; 3.01 µM (active) in the experiment on CP325; 3.01 µM (active) with CP329; 601 nM (active) in the experiment on CP335; 675 nM (active) in the experiment on DIV14. The Potency was 0.757 µM (active) in the experiment on DIV17; 675 nM (active) in the experiment on DIV30; 447 nM (active) in the experiment on Dd2; 355 nM (active) in the experiment on ECU; 1.41 µM (active) with FAB9; 536 nM (active) with GB4.
